Screens (PubChem)
Many of the other results were omitted from the sample, so hits are more common in it than they were.
ST2 IL33 inh = inhibitors of human ST2 (IL1RL1) binding to IL-33; Q01638; AlphaLISA ST2-Fc/biotin-IL-33 interaction, 1 h; inhibition, % for hits at 17 µM; 78,000 compounds, 2.3% hits; in the data active means inhibition above about 30%
Target sequence (Q01638 whole entry, looked up): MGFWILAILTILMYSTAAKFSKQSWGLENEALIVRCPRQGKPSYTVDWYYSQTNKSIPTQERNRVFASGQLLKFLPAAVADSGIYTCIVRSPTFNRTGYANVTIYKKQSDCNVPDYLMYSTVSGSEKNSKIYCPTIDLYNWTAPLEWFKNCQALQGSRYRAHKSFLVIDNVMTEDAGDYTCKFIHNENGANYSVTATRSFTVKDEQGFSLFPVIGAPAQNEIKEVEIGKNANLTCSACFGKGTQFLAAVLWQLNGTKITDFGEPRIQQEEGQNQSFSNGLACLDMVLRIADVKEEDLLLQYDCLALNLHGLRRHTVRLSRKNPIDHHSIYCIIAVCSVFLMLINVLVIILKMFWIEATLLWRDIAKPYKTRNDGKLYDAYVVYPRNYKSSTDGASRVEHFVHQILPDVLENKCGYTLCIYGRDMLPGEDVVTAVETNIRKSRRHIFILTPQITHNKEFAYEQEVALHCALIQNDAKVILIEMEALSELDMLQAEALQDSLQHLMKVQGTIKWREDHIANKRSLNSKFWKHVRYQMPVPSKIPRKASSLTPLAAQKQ
Large screens that a line does not name were inactive; ! = not active in a repeat.

N#Cc1nc(COc2ccccc2Cl)oc1N1CCCC1	ST2 IL33 inh 73.0%
CCOc1ccccc1N1CCN(C2CC(=O)N(c3ccccc3)C2=O)CC1 (stereo not drawn)	none
CCOC(=O)C1CCCN(C(=O)C2c3ccccc3C(=O)N3CCc4ccccc4C23)C1 (stereo not drawn)	none
Cc1ccc(C(=O)/C=C/C=C/C=C/N(C)C)o1	ST2 IL33 inh 39.0%
CN1CCN(CCCNC(=O)c2ccc3c(c2)NC(=O)C(N2CCCC2)S3)CC1 (stereo not drawn)	none
Oc1oc(-c2ccc(Br)cc2)nc1C=Nc1ccccn1	none
CC(=O)NC(N)=Nc1nc(=O)c2ccccc2s1	none
COCCNc1ccc(-c2noc([C@@H]3CCCN3)n2)cn1	none
O=[N+]([O-])c1ccc(-n2ccc3ccccc32)cc1	ST2 IL33 inh 32%
Cc1ccc(Oc2ncccc2CNC(=O)CC(C)n2ccnc2)cn1 (stereo not drawn)	none
O=C(Nc1ccccc1)c1cc2ccccc2oc1=Nc1cccc(F)c1	none
CCOc1cccc(C(=O)Nc2ccc(C)cc2[N+](=O)[O-])c1	none
COc1ccc(OC)c(C2CCN(c3cc(OC)ncn3)C2)c1 (stereo not drawn)	none
CCn1cnc2cc(NCc3ccc(N(C)C)cc3)ccc21	ST2 IL33 inh 52%!
CC(C)NC(=O)C1CC(=O)N(c2ccc(F)c(Cl)c2)C1 (stereo not drawn)	none
COc1ccc(C2CC(c3ccccc3)=NN2S(=O)(=O)c2ccccc2)cc1 (stereo not drawn)	none
Cc1ccc(NC(=O)COc2ccc(C)cc2)cc1	none
N#CC1=C(N)Oc2cc(O)c(Cl)cc2C1c1ccc(F)cc1 (stereo not drawn)	none
Cc1[nH]c2ccccc2c1SCCNC(=O)COc1ccc2ccccc2c1	none
Cc1nn(C)cc1-c1ccnc(NCc2ccccc2-n2ccnc2)n1	none
O=C(CN1CCCCCC1)N1CCCc2c1c(=O)oc1ccc(O)cc21	none
Cc1ccsc1CCNc1nc(-c2cccnc2)nc2c1CNC2	none
O=C(ON1C(=O)c2ccccc2C1=O)c1ccc([N+](=O)[O-])cc1	none
O=c1cc(-c2ccc(O)cc2)oc2ccccc12	none
CN1CCN(C(=O)c2cccc([N+](=O)[O-])c2)CC1	none
Cc1cnn(-c2ccc3nnc(-c4ccc(Cl)cc4)n3n2)c1	ST2 IL33 inh 36.0%
CN1CCN(C(=O)CSc2c3c(nc4ccccc24)CCC3)CC1	none
COc1ccccc1-n1c(SCC(=O)Nc2cccc(Cl)c2)nc2c(c1=O)SCC2	none
CC1=C(C(=O)Nc2ccc(C)cn2)C(c2ccc(Cl)c([N+](=O)[O-])c2)C2=C(CCCC2=O)N1 (stereo not drawn)	none
COc1cc2c(C(=O)NCCCN3CCN(C)CC3)cn(C)c(=O)c2cc1OC	none
COC(=O)c1nc2n(n1)C(c1ccc(OC)cc1)C(C(=O)OC1CCCCC1)=C(C)N2 (stereo not drawn)	none
O=C1/C(=C\c2cccc([N+](=O)[O-])c2)N=C2CCCCCN12	ST2 IL33 inh 36.0%
COc1cc(O)c2c(=O)c(OC)c(-c3cc(O)c(OC)c(OC)c3)oc2c1	ST2 IL33 inh 94%
Brc1c(-c2ccccc2)nc2n1-c1ccccc1C2	ST2 IL33 inh 44%
Nc1ccc(-c2cc(-c3ccccc3)nc(-c3ccc(N)cc3)n2)cc1	none
COc1ccc(C(=O)N2CC3(C)CN(C(=O)c4ccc(OC)cc4)CC(C)(C2)C3=O)cc1	none
CCCCOc1ccc(C2=N/C(=C\c3ccc(N(C)C)cc3)C(=O)O2)cc1	ST2 IL33 inh 37%
COc1ccc(N2C(=O)C(N3C(=O)c4ccccc4C3=O)C2c2cccc(OC)c2)cc1 (stereo not drawn)	none
N#Cc1cc2c(=O)n3ccccc3nc2n(CCc2ccccc2)c1=N	none
O=C(NC1CCCCC1)C(c1ccccc1)c1ccccc1	none
COc1ccc(N=c2oc3ccccc3cc2C(=O)Nc2ccc(C)cc2)cc1	none
CC(=O)Cc1nsc(NC(=O)c2ccc(Cl)cc2)n1	none
COc1ccc(CCNS(=O)(=O)c2ccc(F)cc2)cc1	none
Cc1ccc(S(=O)(=O)Cc2noc([C@@H]3C[C@@H](O)CN3Cc3c[nH]c4ccccc34)n2)cc1	none
CCc1nnc(NS(=O)(=O)c2ccc(NC(C)=O)cc2)s1	none
Clc1ccc(-c2nnc3ccc(Cl)nn23)cc1	none
CC1=NC(Nc2nc(C)c3ccccc3n2)=NC(C)(C)C1	ST2 IL33 inh 36.0%
COc1cc(O)c2c(=O)c(O[C@@H]3O[C@H](CO[C@@H]4O[C@@H](C)[C@H](O)[C@@H](O[C@@H]5O[C@@H](C)[C@H](O)[C@@H](O)[C@H]5O)[C@H]4O)[C@H](O)[C@H](O)[C@H]3O)c(-c3ccc(O)c(O)c3)oc2c1	none
CCc1nnc(NC(=O)CSc2ncn[nH]2)s1	none
Fc1ccccc1OCCCn1ccnc1	none
COc1ccc(S(=O)(=O)N2CCN(C(=O)c3cccc([N+](=O)[O-])c3)CC2)cc1	none
Cc1ccccc1Nc1sc(C(=O)c2ccccc2)c(N)c1C#N	none
NC(=Nc1nc2ccccc2o1)NC(=O)c1cc([N+](=O)[O-])ccc1N	none
Cc1nnc(NC(=O)NCc2ccccc2-n2cncn2)s1	none
COc1ccc(C2=NN(CN3C(=O)C(=O)c4ccccc43)C(c3ccccc3)C2)cc1 (stereo not drawn)	ST2 IL33 inh 36.0%
Cc1cc(Br)ccc1OCC(=O)Nc1ccccc1C(N)=O	none
